Assay outcomes from PubChem.
Mtb betalactam: beta-lactam sensitization of Mtb H37Rv, H37Rv; M. tuberculosis H37Rv growth with meropenem, percent inhibition; inhibition, % at 25 µM; 0.27% of 330,000 active; AID 434955, 2010; call rule not given here;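 further: growth measured after seven days incubation then overnight dye step; 0% = bacteria only wells and 100% = bacteria with antibiotic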
SSB-PriA inh: inhibitors of Klebsiella pneumoniae PriA binding to SSB C-terminal tail, primary screen, biochemical, AlphaScreen | inhibition, % at 33 µM | PriA–SSB C-terminal tail interaction (Klebsiella pneumoniae) | AlphaScreen SSBct-PriA binding, biotinylated peptide | 0.6% of 430,000 active; in the data active means inhibition mostly above about 37%, no sharp cut-off; inactive means mostly below about 20%;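 further: plate controls were negative control peptide for no effect and reference peptide for full effect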
FBA Mtb inh: Mtb FBA enzyme inhibitors, primary screen, biochemical, fluorescence, strain H37Rv. purified M. tuberculosis FBA, fluorescence read-out. inhibition, % at 1 µM. 2.3% of 360,000 active; in the data active means inhibition above about 27%;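 further: 0% = vehicle and 100% = reference inhibitor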
Target sequence (P9WQA3 whole entry, looked up): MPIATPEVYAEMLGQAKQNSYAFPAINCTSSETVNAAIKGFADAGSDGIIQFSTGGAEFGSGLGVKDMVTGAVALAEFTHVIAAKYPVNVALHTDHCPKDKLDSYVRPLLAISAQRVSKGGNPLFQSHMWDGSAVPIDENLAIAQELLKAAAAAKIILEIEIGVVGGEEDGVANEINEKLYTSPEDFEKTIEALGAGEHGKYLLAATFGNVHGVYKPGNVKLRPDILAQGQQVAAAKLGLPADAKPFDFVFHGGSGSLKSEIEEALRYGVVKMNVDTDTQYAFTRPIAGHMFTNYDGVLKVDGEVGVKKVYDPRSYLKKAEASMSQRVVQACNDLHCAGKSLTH
Rv3671c inh: Rv3671c serine protease inhibitors, primary screen, biochemical, fluorescence polarization, M. tuberculosis H37Rv. 0.048% of 320,000 active. AID 2606, 2010. inhibition, % at 5.96 µM. P9WHR9; in the data active means inhibition above about 38%;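 further: extracellular domain of Rv3671c used as enzyme; 0% = enzyme with DMSO and 100% = no enzyme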
UGM FP inh: M. tuberculosis UGM enzyme inhibitors, primary screen, biochemical, fluorescence polarization, single point; UDP-galactopyranose mutase (Mycobacterium tuberculosis (strain ATCC 25618 / H37Rv)), …; inhibition, % at 10 µM; purified UGM, fluorescence polarization probe displacement; AID 504406, 2011; 0.06% of 320,000 active; in the data active means inhibition above about 10%, passing the limit was not always enough
GDH-TPI inh: GDH-TPI coupling enzyme inhibitors, primary screen, artefact control for M. tuberculosis FBA inhibitor project, biochemical, absorbance, full deck | AID 588335, 2011 | inhibition, % at 4.8 µM | 1.2% of 360,000 active | GDH-TPI coupled enzyme counterscreen, NADH absorbance; in the data active means inhibition above about 30%;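 further: 0% = DMSO wells and 100% = wells lacking the enzyme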
* = called active by the depositor; i = inactive; ? = inconclusive; / = not tested or not shown; + = active, no number. A selection: hits, their analogues and other compounds. The true share with any hit is near 3.2%.

SMILES	Mtb betalactam	SSB-PriA inh	FBA Mtb inh	Rv3671c inh	UGM FP inh	GDH-TPI inh
CCOC(=O)CNc1c(-c2ccc(F)cc2)nc2cnccn12	-9	9	87*	-6	2	6
CSc1nncc(-c2ccc(F)c(F)c2)n1	58	-6	-4	-1	0	-2
N#C/C(=C\c1c(N2CCCCC2)nc2ccccn2c1=O)C(=O)NC1CCS(=O)(=O)C1 (stereo not given)	?	-5	6	-1	-3	13
CCCCN1C=C(C(=O)OC)C(c2ccccc2Cl)C(C(=O)OC)=C1	-9	-35	171*	-18	0	-2
COc1cc(/C=C/C(=O)NC(=O)c2ccccc2O)ccc1O	7	-10	-4	-4	-3	40*
COc1ccc2nc(-c3ccc(NC(=O)c4ccco4)cc3)cn2n1	/	-8	/	/	/	/
CCN(C(=O)COC(=O)c1cc(Cl)ccc1OC)c1c(N)n(Cc2ccccc2)c(=O)[nH]c1=O	2	-5	8	0	12*	5
O=C(N/N=C/c1ccc([N+](=O)[O-])o1)c1cc(-c2cccc(Br)c2)nc2ccccc12	100	/	-3	-9	-2	39*
CCCCn1c(NS(=O)(=O)c2ccc(C)cc2)c(S(=O)(=O)c2ccccc2)c2nc3ccccc3nc21	-4	23	5	-143	1	8
COc1ccc(-c2cn3cccnc3n2)cc1F	-3	-19	+	0	1	12
COc1ccc(Br)c(C(=O)NC[C@H](O)c2ccc3c(c2)CCO3)c1	/	-11	/	/	/	/
Cc1sc(=NC(=O)c2ccco2)n(C)c1-c1ccc(Cl)cc1	2	2	5	-1	3	52*
NNC(=O)/C(=C/c1cccs1)NC(=O)c1ccccc1Cl	-7	1	-3	-3	0	43*
COc1ccc(N2CCN(C(=O)COC(=O)c3oc4ccc(OC)cc4c3C)CC2)cc1	3	-3	14	-5	-1	5
Cc1ccc(/C=N/Nc2nc(Cl)c(Cl)cc2Cl)s1	-12	/	1	4	0	31*
O=C(c1ccco1)N(CCCn1ccnc1)c1nc2ccccc2s1	/	72*	/	/	/	/
Cc1cc(C)[n+](-c2ccc(F)cc2)c2[nH]c(=O)[nH]c(=O)c12	-4	-9	+	3	1	19
Cc1cc(C)c(NC(=O)CCc2ccccc2)c(Cl)c1	/	-7	/	/	/	/
COc1ccccc1CCNC(=O)c1cc(C2CC2)nc2c1cnn2C(C)C	/	-21	-1	/	/	-3
COC(=O)c1cccc(Cn2c(Cl)c(C=NNC(=O)c3ccccc3Cl)sc2=O)c1	/	2	/	/	/	/
Cc1cccc(S(=O)(=O)N2CN(Cc3ccco3)c3nc4ccccc4nc32)c1	-7	96*	12	-5	7	12
CCOC(=O)c1c(-c2ccc(C)cc2)csc1N=CC1C(=O)CC(C)(C)CC1=O	/	3	/	/	/	/
COc1cc(NC(=O)Nc2cccc(Cl)c2)c(OC)cc1NC(=O)CN1CCCCC1	4	50*	0	20	0	-5
Cc1ccc(-c2nc3c(=O)n(-c4ccccc4)c4c(c(=O)n(C)c(=O)n4C)c3o2)cc1	-2	-12	2	6	1	0
CCNc1nc(NCC)nc(N/N=C/c2ccc(N(C)C)cc2)n1	-3	/	24	-3	0	38*
SMILES	Mtb betalactam	SSB-PriA inh	FBA Mtb inh	Rv3671c inh	UGM FP inh	GDH-TPI inh
O=C(N/N=C/c1ccc2c(c1)OCO2)c1ccc2ccccc2n1	60	/	0	1	-1	32*
O=C(ON=Cc1ccc(N2CCCCC2)c([N+](=O)[O-])c1)c1cccc(Cl)c1	/	17	/	/	/	/
Cc1ccccc1S(=O)(=O)N=C(c1ccccc1)N1CCOCC1	/	-8	/	/	/	/
Nc1ccc(-c2nc3ccccc3s2)cc1	/	-12	/	/	/	/
N#Cc1cccc(C(=O)NCC#CCOc2cccc(C(F)(F)F)c2)c1	/	-34	/	/	/	/
N#Cc1c(NC(=O)c2ccccc2Cl)n(Cc2ccccc2)c2nc3ccccc3nc12	15	53*	35*	-72	2	7
CCOC(=O)C1CCCN(CC(=O)/C=C2/N(C)c3ccccc3C2(C)C)C1 (stereo not given)	15	2	6	-4	1	31*
